The test system of experiment [1] is Jurkat. The experiment can be described thus: mean cell size (FSC-A) relative to DMSO control (fraction of control); higher = larger cells. As to conditions: 48 h. In short, it runs like this: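 Jurkat cells at 600 cells/µl were incubated for 1 h and then treated for 48h with the Enzo Screen-Well FDA Approved Drug Library v2.0 at 25µM, with DMSO at 0.9% (v/v) final. Compounds that reduced counts below 20% of controls were retested in 10-fold dilutions down to 25nM. Cell count and mean cell size, taken as forward scatter area, were measured by flow cytometry relative to solvent-only controls. Each plate carried 6-12 controls, and values are means of 3 biological replicates.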

Experiment [2] concerns Jurkat. Description: cell count relative to DMSO control (fraction of control); higher = more cells (less growth inhibition). As to conditions: 48 h.

Structures can show the parent of a compound that is named as a salt. ± gives the standard deviation.

In turn, `C#C[C@]1(O)CC[C@H]2[C@@H]3CCC4=CC(=O)CC[C@@H]4[C@H]3CC[C@@]21C` [Norethindrone] (concentration: 25 µM) showed a mean cell size in the experiment with Jurkat [1] of 0.948 ± 0.024. The cell count in the experiment with Jurkat [2] amounted to 0.901 ± 0.084.

As to `CN(CCOc1ccc(NS(C)(=O)=O)cc1)CCc1ccc(NS(C)(=O)=O)cc1` [Dofetilide] (concentration: 25 µM), in the experiment on Jurkat [1], the mean cell size was 0.962 ± 0.015. In the experiment with Jurkat [2], this compound came in with a cell count of 0.872 ± 0.084.

Consider `CN(C/C=C/C#CC(C)(C)C)Cc1cccc2ccccc12` [Terbinafine·HCl] (concentration: 25 µM), for which, in the experiment on Jurkat [1], the mean cell size came to 0.947 ± 0.018. Besides, the cell count with Jurkat [2] was 0.947 ± 0.08.

As for `CN(Cc1cnc2nc(N)nc(N)c2n1)c1ccc(C(=O)N[C@@H](CCC(=O)O)C(=O)O)cc1` [Methotrexate] (concentration: 25 nM), in the experiment with Jurkat [1], the mean cell size amounted to 1.16 ± 0.035. This compound had a cell count with Jurkat [2] of 0.499 ± 0.093.

Turning to `C[C@H]1c2cccc(O)c2C(O)=C2C(=O)[C@]3(O)C(O)=C(C(N)=O)C(=O)[C@@H](N(C)C)[C@@H]3[C@@H](O)[C@@H]21` [Doxycycline Monohydrate] (concentration: 25 µM), the mean cell size in the experiment with Jurkat [1] was found to be 0.861 ± 0.021. In the experiment on Jurkat [2], this compound returned a cell count of 0.266 ± 0.051.

In the experiment with Jurkat [1], `S=P(N1CC1)(N1CC1)N1CC1` [Thiotepa] (concentration: 2.5 µM) came in with a mean cell size of 1.248 ± 0.012. Moreover, in the experiment on Jurkat [2], the cell count is 0.583 ± 0.059.

Compound `COc1ccccc1OCC(O)COC(N)=O` (stereo not given) [Methocarbamol] (concentration: 25 µM) registered a mean cell size in the experiment with Jurkat [1] of 0.969 ± 0.057. This compound displayed a cell count with Jurkat [2] of 0.715 ± 0.14.

`CC[C@H]1OC(=O)[C@H](C)[C@@H](O[C@H]2C[C@@](C)(OC)[C@@H](O)[C@H](C)O2)[C@H](C)[C@@H](O[C@@H]2O[C@H](C)C[C@H](N(C)C)[C@H]2O)[C@](C)(OC)C[C@@H](C)C(=O)[C@H](C)[C@@H](O)[C@]1(C)O` [Clarithromycin] (concentration: 25 µM) showed a mean cell size in the experiment on Jurkat [1] of 0.977 ± 0.057. The cell count in the experiment on Jurkat [2] came out at 1.05 ± 0.078.

Consider `O=C(O)CCc1nc(-c2ccccc2)c(-c2ccccc2)o1` [Oxaprozin] (concentration: 2.5 µM), for which the mean cell size in the experiment on Jurkat [1] stood at 0.966 ± 0.014. This compound also showed a cell count with Jurkat [2] of 1.03 ± 0.013.

Take `CC(C(=O)O)c1cccc(C(=O)c2ccccc2)c1` (stereo not given) [Ketoprofen] (concentration: 25 µM): the mean cell size in the experiment with Jurkat [1] is 0.929 ± 0.0063. The same compound yielded a cell count with Jurkat [2] of 0.722 ± 0.029.

The compound `CCC[C@@H]1C[C@@H](C(=O)N[C@@H]([C@H]2O[C@H](SC)[C@H](O)[C@@H](O)[C@H]2O)[C@H](C)Cl)N(C)C1` [Clindamycin·HCl] (concentration: 25 µM) had a mean cell size in the experiment on Jurkat [1] of 1.07 ± 0.062. The cell count in the experiment with Jurkat [2] amounted to 0.805 ± 0.14.

On to `C=CC1=C(C(=O)O)N2C(=O)[C@@H](NC(=O)/C(=N\O)c3csc(N)n3)[C@H]2SC1` [Cefdinir] (concentration: 25 µM), for which, in the experiment with Jurkat [1], the mean cell size worked out at 0.976 ± 0.059. Moreover, the cell count in the experiment on Jurkat [2] is 0.765 ± 0.12.

Consider `OCCOCCN1CCN(C2=Nc3ccccc3Sc3ccccc32)CC1` [Quetiapine Fumarate] (concentration: 25 µM), for which the mean cell size with Jurkat [1] was determined as 0.929 ± 0.035. Also, the cell count with Jurkat [2] worked out at 0.534 ± 0.17.

In the experiment with Jurkat [1], `O=C(O)Cc1ccccc1Nc1c(Cl)cccc1Cl` [Diclofenac·Na Salt] (concentration: 25 µM) came in with a mean cell size of 0.978 ± 0.039. Also, the cell count with Jurkat [2] is 0.725 ± 0.073.

Take `CC(C)NCC(O)c1cc(O)cc(O)c1` (stereo not given) [Metaproterenol Hemisulfate (Orciprenaline)] (concentration: 25 µM): in the experiment on Jurkat [1], the mean cell size came to 1.1 ± 0.033. In the experiment with Jurkat [2], the cell count worked out at 0.895 ± 0.04.

In turn, `C[C@@H](c1ncncc1F)[C@](O)(Cn1cncn1)c1ccc(F)cc1F` [Voriconazole] (concentration: 25 µM) came in with a mean cell size in the experiment with Jurkat [1] of 0.963 ± 0.043. This compound registered a cell count in the experiment with Jurkat [2] of 0.682 ± 0.1.

In the experiment on Jurkat [1], `O=C(O)[C@H]1/C(=C/CO)O[C@@H]2CC(=O)N21` [Clavulanate Potassium] (concentration: 25 µM) displayed a mean cell size of 0.994 ± 0.011. In addition, the cell count in the experiment on Jurkat [2] came out at 0.787 ± 0.095.

On to `Cc1nnc(C(=O)NC(C)(C)c2nc(C(=O)NCc3ccc(F)cc3)c(O)c(=O)n2C)o1` [Raltegravir] (concentration: 25 µM), for which the mean cell size with Jurkat [1] is 0.9483 ± 0.0067. For the same compound, in the experiment on Jurkat [2], the cell count was found to be 0.569 ± 0.11.

`N=C(N)NCCCC[C@@H]1NC(=O)CCSSC[C@@H](C(N)=O)NC(=O)[C@@H]2CCCN2C(=O)[C@H](Cc2c[nH]c3ccccc23)NC(=O)[C@H](CC(=O)O)NC(=O)CNC1=O` [Eptifibatide] (concentration: 25 µM) registered a mean cell size in the experiment with Jurkat [1] of 0.988 ± 0.031. In the experiment on Jurkat [2], this compound yielded a cell count of 0.933 ± 0.11.

As for `C#C[C@]1(O)CC[C@H]2[C@@H]3CCc4cc(OC)ccc4[C@H]3CC[C@@]21C` [Mestranol] (concentration: 25 µM), the mean cell size with Jurkat [1] was found to be 1.01 ± 0.022. In the experiment on Jurkat [2], this compound came in with a cell count of 0.91 ± 0.12.

With `Clc1ccccc1C(c1ccccc1)(c1ccccc1)n1ccnc1` [Clotrimazole] (concentration: 25 µM), the mean cell size in the experiment on Jurkat [1] was found to be 0.92 ± 0.04. For the same compound, in the experiment with Jurkat [2], the cell count was found to be 0.591 ± 0.05.

In the experiment on Jurkat [1], `COC(=O)CCc1ccc(OCC(O)CNC(C)C)cc1` (stereo not given) [Esmolol] (concentration: 25 µM) displayed a mean cell size of 0.9278 ± 0.0077. This compound had a cell count in the experiment with Jurkat [2] of 1.08 ± 0.12.

With `CO[C@@]1(NC(=O)C2SC(=C(C(N)=O)C(=O)O)S2)C(=O)N2C(C(=O)O)=C(CSc3nnnn3C)CS[C@@H]21` (stereo not given in full) [Cefotetan Disodium] (concentration: 25 µM), the mean cell size with Jurkat [1] amounted to 0.951 ± 0.017. In the experiment on Jurkat [2], this compound showed a cell count of 0.831 ± 0.075.

In the experiment on Jurkat [1], `CN(C)CCOC(c1ccccc1)c1ccccc1` [Diphenhydramine·HCl] (concentration: 25 µM) came in with a mean cell size of 0.967 ± 0.017. In the experiment on Jurkat [2], this compound had a cell count of 0.987 ± 0.042.

With `C1N2CN3CN1CN(C2)C3` [Methenamine Hippurate] (concentration: 25 µM), the mean cell size in the experiment on Jurkat [1] came out at 1.03 ± 0.063. Further, the cell count with Jurkat [2] is 0.89 ± 0.1.
